Laboratory results as given in PubChem BioAssay AID488969 (Vanderbilt High Throughput Screening Facility, 2010).
The full ranking holds about 110,000 compounds; the median of “z-score” is about -0.1, and the highest 2% start at about 2. Many of the other results were omitted from the sample, so the highest values are more common in it than they were. Calls of active or inactive are those of the source.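 Rule for the calls: active = z-score in the third read window above 3 or below -3; inactive = the rest.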

What follows are compounds tested against Metabotropic glutamate receptor 8 (Rattus norvegicus) (UniProt P70579) (assay: rat mGluR8 modulators via GIRK flux, primary screen, cell-based, thallium flux, HTS (AID 488969)). Settings: HEK293 rat mGluR8, GIRK (G protein-gated inwardly rectifying potassium channel) thallium flux, FluoZin2; at 10 µM; stronger effect = higher value.
Chain of Metabotropic glutamate receptor 8 (Rattus norvegicus) (P70579 whole entry, looked up): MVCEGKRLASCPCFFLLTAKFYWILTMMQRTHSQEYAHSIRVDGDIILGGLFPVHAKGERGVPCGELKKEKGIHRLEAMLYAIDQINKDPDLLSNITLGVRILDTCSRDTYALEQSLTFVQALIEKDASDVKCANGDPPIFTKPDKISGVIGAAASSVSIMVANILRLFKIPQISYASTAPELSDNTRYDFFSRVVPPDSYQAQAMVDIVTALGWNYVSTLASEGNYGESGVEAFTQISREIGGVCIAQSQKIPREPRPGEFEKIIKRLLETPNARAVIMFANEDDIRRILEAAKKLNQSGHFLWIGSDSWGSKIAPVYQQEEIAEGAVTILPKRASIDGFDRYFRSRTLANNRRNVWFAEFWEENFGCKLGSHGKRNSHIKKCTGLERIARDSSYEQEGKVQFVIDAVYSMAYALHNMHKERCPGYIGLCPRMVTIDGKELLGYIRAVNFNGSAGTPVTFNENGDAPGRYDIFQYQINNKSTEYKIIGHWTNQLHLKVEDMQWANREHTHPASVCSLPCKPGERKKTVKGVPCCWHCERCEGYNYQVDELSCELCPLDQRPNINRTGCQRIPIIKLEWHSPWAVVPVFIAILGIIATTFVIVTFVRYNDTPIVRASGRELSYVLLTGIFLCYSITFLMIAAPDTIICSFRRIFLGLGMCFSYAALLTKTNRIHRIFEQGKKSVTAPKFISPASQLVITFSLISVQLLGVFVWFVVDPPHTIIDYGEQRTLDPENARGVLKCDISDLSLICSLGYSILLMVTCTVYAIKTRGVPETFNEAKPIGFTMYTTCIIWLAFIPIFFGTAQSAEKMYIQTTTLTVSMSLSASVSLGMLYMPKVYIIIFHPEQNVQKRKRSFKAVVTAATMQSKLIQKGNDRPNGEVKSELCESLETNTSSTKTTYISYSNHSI

SMILES	z-score
CCN1CC=C(c2c[nH]c3ccccc23)CC1	2.05
CCCCn1c(O)c(C(CC)=Nc2ccc(OC)cc2OC)c(=O)[nH]c1=O	-1.4
Cc1ccc(N2C(=O)NC(=O)/C(=C\c3ccsc3)C2=O)cc1C	-0.165
CCn1c(P(C)(=O)O)nc2ccccc21	-0.338
O=C(c1ccc2c(c1)ncn2C1CCCCCC1)N1CCC2(CC1)OCCO2	-0.0497
c1cc2c(cc1CCNC1C3CC4CC(C3)CC1C4)OCO2 (configuration not stated)	2.3
c1ccc2c(CNC3CCCCCC3)c[nH]c2c1	-0.0434
COC(=O)C(O)(c1ccc(N=Cc2ccccc2O)c(C)c1)C(F)(F)F (configuration not stated)	0.286
Cc1ccc(-c2nc(N(C)C3CCN(C)CC3)c3ccccc3n2)cc1	2.91
OC12Oc3ccccc3C=C1N1CCC2CC1 (configuration not stated)	2.17
Cc1cc(C)nc(NC2=NCCS2)n1	0.179
CCOc1ccc(Br)c(C2(O)CC(C)N(C)CC2C)c1 (configuration not stated)	2.44
CC/C(=N\Nc1ccccc1)c1c(O)n(C)c(=O)n(C)c1=O	-0.0457
Cc1[nH]c2ccccc2c1CCCNC1CCCCC1	0.385
CCC(=O)OC1(c2cccc(C)c2)CC(C)N(C)CC1C (configuration not stated)	0.852
O=c1c(C=NCCN2CCNCC2)c(O)n(C2CCCCC2)c(=O)n1C1CCCCC1	2.42
O=C(COc1ccc(Cl)cc1)NC1CN2CCC1CC2 (configuration not stated)	-0.215
CCOC(=O)c1c(C)n(CCN2CCN(C)CC2)c2ccc(OC)cc12	1.21
S=C1CN=C(c2ccccc2Cl)c2cc(Cl)ccc2N1	14.6 (active)
CCN1CCN(c2nc3c(c(=O)[nH]2)CCCC3)CC1	-0.0782
Clc1ccc2c(c1)C(c1ccccc1Cl)=NCc1nncn1-2	1.46
C=CCn1c(O)c(/C=C2/C=CC=N2)c(=O)[nH]c1=O	-0.219
c1ccc(C2NCc3ccccc3-n3cccc32)cc1 (configuration not stated)	-0.239
C[N+]1=C(/C=C/Nc2ccccc2)C(C)(C)c2ccccc21	-1.45

SMILES	z-score
CCCCCCCC(=O)NC(Oc1ccccc1[N+](=O)[O-])C(Cl)(Cl)Cl (configuration not stated)	0.238
CC1=NN(c2ccccc2)C(=O)C1/C=C1\C(=O)NC(=O)N(c2cc(C)cc(C)c2)C1=O (configuration not stated)	-0.0364
COc1ccccc1N(CC(=O)NC1CCCCC1)C(=O)c1cnn(C(C)C)c1	0.21
Cc1cc(C=C2C(=O)N(C)C(=S)N(C)C2=O)c(C)n1C1CCCCC1	-0.45
Clc1ccc2c(c1)C(c1ccccc1Cl)=NCc1nnc(N3CCN(CCSc4ccccc4)CC3)n1-2	-0.487
CCN(CC)c1ccc(CN2CC=C(c3ccc(F)cc3)CC2)cc1	0.0485
CCOC(C(=O)OCCC[N+](C)(CC)CC)(c1ccccc1)c1ccccc1	0.315
O=[N+]([O-])c1ccc(C2[C@H]3C(c4ccccc4)=NC4(CCCCC4)N23)cc1 (some centres not stated)	-0.0546
CCc1ccc(N2C(=O)NC(=O)C(Cc3ccc(OC)cc3OC)C2=O)cc1 (configuration not stated)	-0.562
O=C(Cc1ccccc1)N1CCN(C/C=C/c2ccccc2)CC1	3.68 (active)
O=C(Cn1c(=S)[nH]c2ccccc2c1=O)N1CCC2(CC1)OCCO2	0.264
CC(Cc1ccccc1Sc1ccc(O)cc1)N(C)C (configuration not stated)	1.64
CCN(CC)Cc1c[nH]c2ccccc12	-0.122
O=C1C2CCCN2C(c2cccc(Cl)c2)N1c1ccccn1 (configuration not stated)	-0.498
COc1ccc(C2NCc3ccc4c(c3-n3cccc32)OCO4)cc1O (configuration not stated)	2.45
O=C1NC(=O)N(c2ccc3c(c2)OCO3)C(=O)/C1=C/c1ccc(N2CCCCC2)o1	-0.618
Cc1cccc(N2C(=O)NC(=O)/C(=C\c3cccn3-c3ccc(Cl)cc3)C2=O)c1	-0.0172
N#Cc1cc2c(nc1SCC(=O)Nc1cc(Cl)ccc1Cl)C1CCN2CC1	-1.88
CCOc1cc(C2NCc3ccccc3-n3cccc32)ccc1O (configuration not stated)	1.71
O=c1c2ccccc2nc(CSc2ncnc3nc[nH]c23)n1-c1ccc(Cl)c(Cl)c1	-0.202
CCN(c1ccc(C(O)(C(=O)OC)C(F)(F)F)cc1)S(=O)(=O)c1ccc(C)cc1 (configuration not stated)	1.21
O=C(COc1ccc(Cl)cc1)N1CCN(C/C=C/c2ccccc2)CC1	-0.0408
O=C(CN1CCOCC1)c1cccc2ccccc12	-0.17
N#Cc1ccc(N2CCNCC2)c(F)c1	0.268

SMILES	z-score
CCOC(=O)C(O)(c1ccc(N(CC)S(=O)(=O)c2ccc(C)cc2)cc1)C(F)(F)F (configuration not stated)	2.37
N#CC1=C(N)Oc2c(c(=O)oc3ccccc23)C1c1ccncc1 (configuration not stated)	-0.0723
CC(=O)OC1C2CCC1C(N1CCCC1)CC2 (configuration not stated)	-0.278
COc1ccc(CC2C(=O)NC(=O)N(c3ccccc3)C2=O)c(OC)c1 (configuration not stated)	0.821
CC(C(N)=O)N1CC(c2ccc(Cl)cc2)CC1=O (configuration not stated)	-0.161
CCCCN1C(=N)C(CC)(CC)C(=O)NC1=O	-0.0121
Fc1ccc(NC2=NCCS2)cc1Cl	4.82 (active)
CN(C)C(=O)Oc1ccc(OC(=O)N(C)C)cc1	0.415
CCNC(=O)C1OC(n2cnc3c(N)ncnc32)C(O)C1O (configuration not stated)	2
Cc1ccc(-n2c(/C=C/c3ccc4c(c3)OCO4)nc3ccccc3c2=O)cc1	-0.143
COc1ccccc1C1=NCc2nnc(C)n2-c2ccc(Cl)cc21	0.478
CN1C(=O)NC(=O)C2(Cc3ccccc3N3CCOCC32)C1=O (configuration not stated)	-0.307
CCCCn1c(C)c(C(=O)OCC)c2c(CN3CCOCC3)c(O)ccc21	4.12 (active)
CCCC(=O)Nc1cc(C(=O)N2CCC3(CC2)OCCO3)ccc1S(=O)(=O)c1ccc(C)cc1	-0.0584
O=C(c1ccccc1F)c1cn(CC(=O)N2CCCCC2)c2ccccc12	-0.152
C=C1N2CCC(CC2)C1(O)c1ccc(C)cc1 (configuration not stated)	-0.123
CCCCn1c(O)c(C(CC)=NCc2cc(OC)cc(OC)c2)c(=O)[nH]c1=O	-0.703
CCOC(=O)C1=C(N)OC(C)=C(C(=O)OCCOC)C12C(=O)Nc1ccccc12 (configuration not stated)	0.399
COc1ccc(CCN(C)Cc2c(F)cccc2F)cc1OC	0.419
Cn1cccc1/C=C1/C(=O)NC(=O)N(Cc2ccccc2)C1=O	-0.709
Cc1nn(Cc2ccccc2)c(C)c1C=C1C(=O)NC(=O)NC1=O	2.1
O=C(c1cc(S(=O)(=O)N2CCCCC2)ccc1F)N1CCC2(CC1)OCCO2	-0.0595
COC(=O)C(O)(c1ccc(NC(=S)NC(=O)c2ccccc2)cc1)C(F)(F)F (configuration not stated)	0.443
CC(C)N(CC(O)c1cccc([N+](=O)[O-])c1)C(C)C (configuration not stated)	-0.309
